# The supplement of paper PMC8047044
# Where a name gives a salt, the structure may show the parent alone.
# Test system: Neuro-2a
# Test: neurite formation score, plate-normalized to DMSO control mean 5.04 (score (0-8 scale)); higher = more or longer neurites
# Conditions: 0.1 µM
# Protocol: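 Neuro-2a mouse neuroblastoma cells in PLL-coated 96-well plates were pre-treated for 1 h in DMEM(+) with each kinase inhibitor at 0.1 µM, then switched to serum-free DMEM(-) with inhibitor to induce neurite outgrowth and fixed about 2-3 h later. Three blinded observers scored neurite formation from 0 (no neurites) to 8 (long neurites on almost all cells).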
row,SMILES,neurite formation score
1,C=CC(=O)Nc1ccc2ncnc(Nc3ccc(OCc4cccc(F)c4)c(Cl)c3)c2c1,4.21
2,C=CC(=O)Nc1cccc(Oc2nc(Nc3ccc(N4CCN(C)CC4)cc3OC)ncc2Cl)c1,4.04
3,O=C(O)c1ccc(-c2c[nH]c3ncc(-c4ccccc4)cc23)cc1C1CCCC1,3.92
4,C[S+]([O-])c1ccc(-c2nc(-c3ccc(F)cc3)c(-c3ccncc3)[nH]2)cc1 (stereo not given),4.88
5,O=c1cc(N2CCOCC2)oc2c(-c3cccc4c3sc3ccccc34)cccc12,4.21
6,COc1cc2/c(=N/c3ccc(Br)cc3F)nc[nH]c2cc1OCC1CCN(C)CC1 [Vandetanib (ZD6474)],5.09
7,COc1cc(N2CCC(N3CCN(C)CC3)CC2)ccc1Nc1ncnc(Nc2ccccc2S(=O)(=O)C(C)C)n1,4.38
8,COc1c(OCCCN2CCOCC2)ccc2c3n(c(=NC(=O)c4cnc(N)nc4)nc12)CCN3 [BAY 80-6946 (Copanlisib)],4.76
9,Cc1c(F)cc(C(=O)NC2CC2)cc1-c1ccc(C(=O)NCC(C)(C)C)cn1 [Losmapimod],4.75
10,C[C@@H](Oc1cc(-n2cnc3ccc(CN4CCN(C)CC4)cc32)sc1C(N)=O)c1ccccc1C(F)(F)F,3.58
11,Nc1cccc(S(=O)(=O)N2CCCN(S(=O)(=O)c3ccc4c(c3)OCCO4)CC2)c1,4.09
12,Cn1cnc2c(F)c(Nc3ccc(Br)cc3Cl)c(C(=O)NOCCO)cc21 [AZD6244 (Selumetinib)],5.54
13,CC(C)CC(=O)Nc1n[nH]c2c1CN(C(=O)C1CCN(C)CC1)C2(C)C,4.54
14,CNC(=O)c1cc(Oc2ccc(NC(=O)Nc3ccc(Cl)c(C(F)(F)F)c3)cc2)ccn1 [Sorafenib Tosylate],3.54
15,CNc1nc(Nc2ccc(C(=O)N3CCOCC3)cc2OC)ncc1Cl,4.58
16,CCS(=O)(=O)N1CCN(c2ccc(Nc3ncc(C(N)=O)c(NC4CC4)n3)cc2)CC1,5.08
17,CO[C@@H](C(=O)N1Cc2[nH]nc(NC(=O)c3ccc(N4CCN(C)CC4)cc3)c2C1)c1ccccc1,4.58
18,COc1cc2ncnc(Sc3nnc(C)s3)c2cc1OC,4.25
19,Cc1cc(Nc2ncc(Cl)c(Nc3ccccc3S(=O)(=O)C(C)C)n2)c(OC(C)C)cc1C1CCNCC1,5.21
20,N#CCNC(=O)c1ccc(-c2ccnc(Nc3ccc(N4CCOCC4)cc3)n2)cc1,4.92

row,SMILES,neurite formation score
1,COc1cc(-c2cc(-c3cccc(O)c3)cnc2N)cc(OC)c1OC,4.08
2,O=C(NC(NC(=S)Nc1ccc(F)c([N+](=O)[O-])c1)C(Cl)(Cl)Cl)C(c1ccccc1)c1ccccc1 (stereo not given),4.25
3,CNC(=O)c1ccc(-c2cnc3ncc(Cc4ccc5ncccc5c4)n3n2)cc1F,4.09
4,CCn1c2ccccc2c2cc(Nc3ccnc(NCCCN4CCOCC4)n3)ccc21,3.42
5,COc1ccc(CNC(=O)Nc2ncc([N+](=O)[O-])s2)cc1,4.71
6,NC(=O)c1ncn([C@@H]2O[C@H](CO)[C@@H](O)[C@H]2O)c1N,5.54
7,Nc1cccc(-c2cc3c(Oc4cccc(O)c4)ncnc3[nH]2)c1,3.75
8,CCn1c(-c2nonc2N)nc2c(C#CC(C)(C)O)ncc(OC[C@H]3CCCNC3)c21,3.25
9,O=C1c2ccc(Nc3ccc(F)cc3F)cc2CCc2ccc(OC[C@H](O)CO)cc21 [Skepinone-L],5.25
10,CN1CCN(c2ccc(C(=O)Nc3n[nH]c4ccc(Cc5cc(F)cc(F)c5)cc34)c(NC3CCOCC3)c2)CC1 [Entrectinib],0.751
11,Cc1cc(Nc2cc(CN3CCOCC3)c3nc(C)c(Cc4ccc(Cl)cc4F)n3n2)n[nH]1,5.25
12,CNC(=O)c1nn(C)c2c1C(C)(C)Cc1cnc(Nc3ccc(N4CCN(C)CC4)cc3)nc1-2,4.58
13,CCN(CC)CCCC(C)Nc1ccnc2cc(Cl)ccc12 (stereo not given) [Chloroquine diphosphate],4.58
14,O=c1c(O)c(-c2ccc(O)c(O)c2)oc2cc(O)cc(O)c12 [Quercetin],5.08
15,N#CCNC(=O)c1ccc(-c2ccnc(Nc3ccc(N4CCOCC4)cc3)n2)cc1 [CYT387 sulfate salt],4.92
16,COc1cc2nccc(Oc3ccc(NC(=O)NC4CC4)c(Cl)c3)c2cc1C(N)=O [Lenvatinib (E7080)],4.38
17,Cc1cc(Nc2cc(N3CCN(C)CC3)nc(/C=C/c3ccccc3)n2)n[nH]1,3.92
18,Cc1cnc(Nc2ccc(F)cc2Cl)nc1-c1c[nH]c(C(=O)N[C@H](CO)c2cccc(Cl)c2)c1,4.58
19,O=C1Nc2ccc(I)cc2/C1=C/c1cc(Br)c(O)c(Br)c1,4.25
20,O=C(NC1CCNCC1)c1n[nH]cc1NC(=O)c1c(Cl)cccc1Cl,5.88
